# Reference: the supplement of paper PMC3334620
# Whole data set: some 33,000 sequences, median “E-score (-0.5 to 0.5)” near -0.035, cut for the highest 2% near 0.35. The full list was thinned out, with the highest values kept by preference.
# Target: T1, Pdr3 (UniProt P33200)
# T1 sequence: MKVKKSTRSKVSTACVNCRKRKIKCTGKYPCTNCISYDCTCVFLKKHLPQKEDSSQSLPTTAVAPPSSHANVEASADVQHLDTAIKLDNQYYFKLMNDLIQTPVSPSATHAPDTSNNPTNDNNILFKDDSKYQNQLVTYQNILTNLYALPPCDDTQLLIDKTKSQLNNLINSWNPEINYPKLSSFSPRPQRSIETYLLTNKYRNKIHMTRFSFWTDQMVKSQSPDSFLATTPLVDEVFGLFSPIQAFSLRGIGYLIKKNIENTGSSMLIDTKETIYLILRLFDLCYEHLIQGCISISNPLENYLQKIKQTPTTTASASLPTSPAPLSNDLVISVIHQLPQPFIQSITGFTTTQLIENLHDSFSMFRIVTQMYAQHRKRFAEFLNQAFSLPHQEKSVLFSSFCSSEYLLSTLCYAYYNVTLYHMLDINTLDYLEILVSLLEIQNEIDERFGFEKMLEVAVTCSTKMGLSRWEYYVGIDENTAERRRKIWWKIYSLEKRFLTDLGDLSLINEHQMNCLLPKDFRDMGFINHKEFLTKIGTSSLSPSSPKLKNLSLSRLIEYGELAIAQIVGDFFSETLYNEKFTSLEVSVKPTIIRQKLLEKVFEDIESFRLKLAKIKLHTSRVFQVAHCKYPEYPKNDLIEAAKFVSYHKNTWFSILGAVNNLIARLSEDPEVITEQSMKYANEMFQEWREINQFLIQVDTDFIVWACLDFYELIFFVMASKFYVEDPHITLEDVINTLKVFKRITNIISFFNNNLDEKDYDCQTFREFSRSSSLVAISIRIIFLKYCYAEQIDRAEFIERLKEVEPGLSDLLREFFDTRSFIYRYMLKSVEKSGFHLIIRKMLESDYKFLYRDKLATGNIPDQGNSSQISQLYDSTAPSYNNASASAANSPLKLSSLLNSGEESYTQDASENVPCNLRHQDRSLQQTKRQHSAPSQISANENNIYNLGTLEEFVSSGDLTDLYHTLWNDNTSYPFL
# Assay: PBM E-score (8-mer binding enrichment) (E-score (-0.5 to 0.5)); higher = stronger / more preferred TF binding
# Conditions: protein concentration: 200 nM; construct: GST-full length
# Method in brief: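 Yeast transcription factors carrying a GST tag, as full-length proteins or DNA-binding domains, were produced by PURExpress in vitro transcription/translation. About 100-200 nM protein was applied to universal all-10-mer Agilent arrays, double-stranded by primer extension on fresh or once-stripped slides. Bound protein was detected with fluorescent anti-GST, and scans were normalised with masliner. The Universal PBM Analysis Suite gave each ungapped eight-base word, pooled with its reverse complement, an E-score, a modified Wilcoxon-Mann-Whitney statistic.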
row,Sequence,PBM E-score
1,GCTCTGAA,-0.126
2,TGCCGGAA,0.454
3,CCCGGCGA,0.296
4,ATGGAATC,0.205
5,ACGGGACG,0.295
6,AAATTGCG,0.0648
7,GCAACGGA,0.413
8,AATTCGAA,-0.148
9,CCAGCAAC,-0.00856
10,AGCTCTGC,-0.217
11,ACCCCGTG,0.181
12,GCTCCGCA,0.178
13,AGCCGGTC,-0.0317
14,TCGGAAAA,0.4
15,CCCGGACC,0.334
16,GGTCAAAC,0.0507
17,GCCGGCGC,0.372
18,CCGTCTAG,0.178
19,ACTCAACC,-0.035
20,CCTCCGGA,0.416
21,GGCCGATA,0.0764
22,AAAAGCAC,-0.291

row,Sequence,PBM E-score
1,CGACCACA,-0.0427
2,CATAACCG,0.135
3,GCGAGAGA,-0.148
4,ATCCGCAA,0.222
5,CGGAAACG,0.396
6,ACTTCCCC,-0.132
7,CTTACCAA,-0.108
8,TAACCGGA,0.308
9,AAAAGAGT,-0.208
10,CACGGACA,0.355
11,ACAACGGA,0.375
12,CCCACCGG,0.248
13,CTCGGAGC,0.276
14,ACGGAGTA,0.297
15,CTGCTCCC,-0.0396
16,ACTACCGA,-0.0714
17,AGTCGGAC,0.117
18,CCTCGGCC,0.251
19,GCAACGGC,0.152
20,GGGAATAA,0.199
21,GGCGGGAC,0.295
22,CATGTGCG,0.0377

row,Sequence,PBM E-score
1,ACCTCCGG,0.402
2,ATCCGGGC,0.386
3,CCTAGATC,-0.201
4,GATCCACC,-0.0343
5,ACTCCGTC,0.206
6,GTGGAAGA,-0.0507
7,CGAACTCC,0.132
8,GGGACGAA,0.162
9,CCCGGAAG,0.419
10,GCCCCGGC,0.163
11,AATCGGTA,-0.0123
12,CCTACTCG,0.101
13,GCCGGCTA,0.248
14,CATCGGAG,0.0478
15,CCGAGCCA,0.295
16,ACGCCCAA,0.00636
17,AGAAGCAC,-0.185
18,AAAAGTTG,0.00957
19,AAGGTCAC,-0.213
20,CCCCGGAC,0.33
21,AAATACGG,0.0148
22,CGAAATAG,0.0496

row,Sequence,PBM E-score
1,TAGGAACA,-0.0452
2,AGCTTCCC,-0.0703
3,CCAGTGCC,-0.1
4,ATCCCCCG,0.278
5,TACGGACA,0.225
6,GAATCGGA,0.36
7,GACCCGGA,0.369
8,ATCTGCTA,-0.241
9,CGGGAACA,0.358
10,CAGCCACG,0.145
11,TTCGGAAA,0.391
12,AGGAAGAG,-0.0084
13,AAACCATT,-0.226
14,CTGGAATA,0.08
15,CTTTTAAA,-0.00725
16,CGGCGGTC,0.145
17,CCCGCCCC,0.357
18,AGCTCCGG,0.389
19,GATTCCGA,0.454
20,AGTGGTTG,-0.00222
21,CCGGCACG,0.279
22,GTTGCCTA,0.0329
